Tg IFNy HTS – blocks Toxoplasma gondii growth in the presence of IFN-gamma | Toxoplasma gondii growth in IFN-gamma-treated host cells; hits give low values | activity change, negative = inhibition, % (no concentration beside the values) | 3.8% of 69,000 active | AID 1259416; in the data active = activity change below about -70%, passing the limit was not always enough;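 note: host cells are HeLa cells infected with Toxoplasma gondii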
The depositor's hits bear a star. The sample as a whole holds a higher share of hits than the screen did.

For Cc1ccc(S(=O)(=O)Nc2cc(C(C)(C)C)sc2C#N)cc1 the results were Tg IFNy HTS 1.2.
Screening C[C@@H]1CN([C@H](C)CO)C(=O)c2cc(C#CC3(O)CCCC3)cnc2O[C@H]1CN(C)S(=O)(=O)c1cccc(F)c1 returned Tg IFNy HTS inactive.
Screening COc1ccc(-c2c(C)nc3ccc(Cl)cc3c2-c2ccccc2)cc1OC returned Tg IFNy HTS -94.8*.
`CNS(=O)(=O)c1ccc(CN(C)CCOc2ccc(C)cc2C)cc1` gave Tg IFNy HTS 43.8.
`C[C@@H]1CCCCO[C@H](CN(C)Cc2ccc(Cl)c(Cl)c2)[C@@H](C)CN([C@H](C)CO)C(=O)c2cc(NS(=O)(=O)c3cccs3)ccc2O1` gave Tg IFNy HTS 105.9.
`CCc1ccc(NC(=O)Cn2ncc3c(N4CCN(c5ccccc5)CC4)ncnc32)cc1` gave Tg IFNy HTS -65.6.
Cc1ccc(-c2nc(Cn3nnc(-c4nc(-c5ccc(OC(C)C)cc5)no4)c3C)c(C)o2)cc1 was read as Tg IFNy HTS -38.5.
Screening COc1cc2c(cc1-c1nccn1-c1ccccc1CCO)OCCCO2 returned Tg IFNy HTS 55.3.
`O=C(NCC1(c2cccc(F)c2)CCOCC1)c1ccc(Cn2cnnn2)cc1` gave Tg IFNy HTS 4.7.
Screening O=C1C(=O)N2C(=C1C(=O)N1CCOCC1)c1ccccc1CC21CCCCC1 returned Tg IFNy HTS -96.3*.
For Cc1[nH]c2ccc(CNC(=O)c3ccccc3-c3ncc[nH]3)cc2c1C the results were Tg IFNy HTS 1.0.
`Cc1nc(N2CCCC2)nc2c1CCN(S(=O)(=O)c1ccccc1)CC2` gave Tg IFNy HTS -49.5.
`CN(C)CCn1nc(-c2cccc(-n3cccc3)c2)oc1=O` gave Tg IFNy HTS -12.5.
`CCOc1ccccc1NC(=O)C(=O)NCCc1sc(-c2cccc(C)c2)nc1C` gave Tg IFNy HTS 185.3.
COc1ccc(-n2ncc(C(=O)C3CCN(C(=O)C4CCN(C(C)=O)CC4)C3)c2N)cc1 (stereo not given) was read as Tg IFNy HTS -2.2.
O=C(C1CC2(CO1)CN(Cc1ccc(F)cc1F)c1ccccc12)N1CCCC1 (stereo not given) was read as Tg IFNy HTS -16.6.
For CC(C)[C@H](C(=O)Nc1ccc(C(=O)NO)cc1)c1ccccc1 the results were Tg IFNy HTS -82.8*.
Screening Cc1nc(C)c(C(=O)N2CCC(O)(Cn3ccnc3C)CC2)s1 returned Tg IFNy HTS 39.3.
`Cc1ccc(S(=O)(=O)NC(CC(C)C)c2nnc3n2CCNCC3)cc1` (stereo not given) gave Tg IFNy HTS 27.1.
For Cc1ccc(-c2coc(-c3ccc(NS(=O)(=O)c4ccc(Cl)s4)cc3)n2)c(C)c1 the results were Tg IFNy HTS -31.2.
COc1ccccc1-c1ccc2c(c1)[C@H]1[C@H](CCN1S(=O)(=O)c1ccc(C)cc1)[C@@H](CO)N2 was read as Tg IFNy HTS -63.3.
For CC(C)(C)c1ccc(-c2nc(-c3ccc(Cl)cc3)no2)cc1 the results were Tg IFNy HTS -22.9.
COC(=O)c1ccc2c(C(=Nc3ccc(N(C)C(=O)CN4CCN(C)CC4)cc3)c3ccccc3)c(O)[nH]c2c1 was read as Tg IFNy HTS -77.7*.
For CC12C(=O)OC(=O)C1(C)C1CCC2O1 (stereo not given) the results were Tg IFNy HTS -86.2*.
Cc1ccc(-c2cc(-c3ccccc3)nc(-c3ccccc3)c2)cc1 was read as Tg IFNy HTS -68.9.
CNC(=O)c1ccc(-c2nc(CN3CCN(S(C)(=O)=O)CC3)c(C)o2)cc1 was read as Tg IFNy HTS -8.2.
For CN1CCN(C(=O)c2cc(-c3ccn(-c4ccc(F)cc4)n3)n3ccccc23)CC1 the results were Tg IFNy HTS -23.1.
For CN1CCC2(CC1)CN(C(=O)Nc1ccccc1)Cc1ccccc12 the results were Tg IFNy HTS -2.8.
Screening Cn1cccc1C(=O)N1CCC2(CC1)C(=O)NCC2c1ccccc1 (stereo not given) returned Tg IFNy HTS -1.0.
Screening COCC(=O)N1CC[C@H]2C[C@H](c3nc(C)no3)O[C@H]2C1 returned Tg IFNy HTS -49.1.
`CC(=O)N1[C@H](CN2CCCC2)C[C@H]2CN(C(=O)c3ccco3)CC[C@H]21` gave Tg IFNy HTS -4.1.
`COc1cccc(-n2c(=O)c(C(=O)NCc3ccc(F)cc3)c(O)c3cccnc32)c1` gave Tg IFNy HTS 16.4.
Screening COc1cc(Nc2ccnc3cc(Cl)ccc23)c(C(=O)O)cc1OC returned Tg IFNy HTS -2.7.
Screening Cc1cc(CN(C)Cc2ccc(-n3cccn3)cc2)n[nH]1 returned Tg IFNy HTS -2.6.
Screening O=C(Cn1ncc2c(N3CCCCCC3)ncnc21)NCc1ccc(Br)cc1 returned Tg IFNy HTS -92.7*.
For Cn1cc(C[C@H]2[C@H](O)CCN2C(=O)Cc2ccsc2)cn1 the results were Tg IFNy HTS -2.2.
COc1ccc(C(=O)Nc2ccc(-c3nc(-c4ccc(C)cc4C)co3)cc2)cc1 was read as Tg IFNy HTS 18.0.
O=C(NCCCOc1ccccc1)c1c(O)cccc1O was read as Tg IFNy HTS 11.9.
Cc1nc(OCC(=O)Nc2ccccc2C)c2ccccc2n1 was read as Tg IFNy HTS -7.2.
Screening O=C(Nc1ccccc1)c1ncn2c1CN(CC1CC1)S(=O)(=O)c1ccccc1-2 returned Tg IFNy HTS -32.9.
For Cc1ccc(-c2cc(NC3CCCC3)nc3[nH]ccc23)c(N)n1 the results were Tg IFNy HTS -3.0.
Screening COc1ccc(C2(CNCc3cc(-c4ccc(Cl)cc4)c[nH]c3=O)CCOCC2)cc1 returned Tg IFNy HTS 311.1.
Screening CO[C@@H]1CCN(C(=O)c2cc(C3CC3)on2)C[C@@H]1Cc1ccccc1 returned Tg IFNy HTS -17.9.
Screening COc1ccc(Oc2cccc(Oc3ccc(OC)cc3)c2C#N)cc1 returned Tg IFNy HTS -1.9.
Screening CC(C)c1nccn1C(C)C(=O)NCCS(=O)(=O)N1CCCC1 (stereo not given) returned Tg IFNy HTS 2.5.
`N#Cc1c(NC(=O)C2CC(=O)OC23CCCCC3)sc2c1CCCCC2` (stereo not given) gave Tg IFNy HTS -91.5*.
C=CCN(Cc1ccccc1OC)C(=O)c1c(-n2cnnn2)sc(C)c1C was read as Tg IFNy HTS 48.8.
Screening CCOc1ccc(CNC(=O)Cn2ncc3c(N4CCCC4)ncnc32)cc1OCC returned Tg IFNy HTS -4.2.
CN1CCc2c(C#N)c(N)sc(=S)c2C1 was read as Tg IFNy HTS 3.7.
COc1ccc(NC(=O)CC2C(=O)N(c3ccc(F)cc3)C(=O)N2Cc2ccccn2)cc1 (stereo not given) was read as Tg IFNy HTS 9.1.
`COc1ccc(CN(C(=O)c2cc(-c3ccc(C)cc3)on2)C2CCN(C)CC2)cc1` gave Tg IFNy HTS -76.0*.

From PubChem
